# In the supplement of paper PMC10037445:
# ± gives the standard deviation of the averaged measurements. The full ranking holds about 2,900 compounds; the median of “NF-kB SEAP reporter activity, fold change vs agonist alone” is about 0.99, and the highest 2% start at about 2.6. For the sample, the highest values were picked, then their nearest neighbours and some compounds at random.
# Legend:
# [1] = tested on: RAW-Dual; assay: NF-kB SEAP reporter activity, fold change vs agonist alone; higher = enhanced NF-kB activity
# Procedure, shortened: (§1)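 Reporter activity is given as fold change relative to agonist-alone wells. To measure it, 50 nL of library stock was pin-tooled onto RAW-Dual macrophages (50,000 cells/well, DMEM, 384-well plates), a PRR agonist followed 1 h later, and cells stayed at 37 °C, 5% CO2. Twenty hours on, supernatant was assayed for IRF (QuantiLuc luminescence) and NF-κB (QuantiBlue, 620 nm absorbance), and wells under 70% of agonist-control IncuCyte confluency in both mask sets were marked cytotoxic.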
# [2] = tested on: RAW-Dual; assay: NF-kB SEAP reporter activity, fold change vs agonist alone; cytotoxicity flag (confluency mask): not cytotoxic; higher = enhanced NF-kB activity
# Procedure, shortened: as §1
# [3] = tested on: RAW-Dual; assay: NF-kB SEAP reporter activity, fold change vs agonist alone; cytotoxicity flag (confluency mask): cytotoxic (confluency <70% of control); higher = enhanced NF-kB activity
# Procedure, shortened: as §1
# [4] = library stock concentration (final ~1000-fold dilution): 10 mM, cytotoxicity flag (confluency mask): not cytotoxic, agonist: Imiquimod (TLR7) […]
# [5] = library stock concentration (final ~1000-fold dilution): 10 mM, cytotoxicity flag (confluency mask): not cytotoxic, agonist: MPLA (TLR4) […]
# [6] = agonist: ODN 1826 (TLR9) 0.5 ug/mL
# [7] = agonist: Pam2CSK4 (TLR2/6) 0.1 ug/mL
# [8] = agonist: Pam3CSK4 (TLR2/1) 0.1 ug/mL
# [9] = library stock concentration (final ~1000-fold dilution): 2 mM, cytotoxicity flag (confluency mask): not cytotoxic, agonist: MPLA (TLR4) […]
# [10] = library stock concentration (final ~1000-fold dilution): 10 mM, cytotoxicity flag (confluency mask): cytotoxic (confluency <70% of control), agonist: Imiquimod (TLR7) […]
# [11] = library stock concentration (final ~1000-fold dilution): 10 mM, cytotoxicity flag (confluency mask): cytotoxic (confluency <70% of control), agonist: MPLA (TLR4) […]
structure (smiles),measurement,setting,value
COc1ccc(CCc2nc3cc(-c4c(C)noc4C)ccc3n2CC(C)N2CCOCC2)cc1Cl (centres undefined),NF-kB SEAP reporter activity,[1]; [4],1.51
same,NF-kB SEAP reporter activity,[1]; [5],2.65
Cc1nc2cc(F)c(F)cc2n1-c1cncc(Nc2ccc(C(F)(F)F)cc2)n1 (library stock concentration (final ~1000-fold dilution): 10 mM),NF-kB SEAP reporter activity,[2]; agonist: LPS (TLR4) 0.1 ug/mL,1.36
same,NF-kB SEAP reporter activity,[2]; [6],1.31
same,NF-kB SEAP reporter activity,[2]; [7],0.571
same,NF-kB SEAP reporter activity,[2]; [8],0.582
Cc1nc2cc(F)c(F)cc2n1-c1cncc(Nc2ccc(C(F)(F)F)cc2)n1,NF-kB SEAP reporter activity,[1]; [4],1.56
same,NF-kB SEAP reporter activity,[1]; [5],1.33
CC1=CC2(O)OC3(CC2=C(C)C)C(C)CCC13 (centres undefined) (library stock concentration (final ~1000-fold dilution): 10 mM),NF-kB SEAP reporter activity,[2]; agonist: LPS (TLR4) 0.1 ug/mL,1.04 ± 0.043
same,NF-kB SEAP reporter activity,[2]; [6],0.938 ± 0.07
same,NF-kB SEAP reporter activity,[2]; [7],0.963 ± 0.062
same,NF-kB SEAP reporter activity,[2]; [8],1.06 ± 0.049
CC1=CC2(O)OC3(CC2=C(C)C)C(C)CCC13 (centres undefined),NF-kB SEAP reporter activity,[1]; [4],0.957 ± 0.03
same,NF-kB SEAP reporter activity,[1]; [5],1.03 ± 0.025
CCc1cc2c(cc1N1CCC(N3CCOCC3)CC1)C(C)(C)c1[nH]c3cc(C#N)ccc3c1C2=O.Cl (library stock concentration (final ~1000-fold dilution): 2 mM),NF-kB SEAP reporter activity,[2]; agonist: LPS (TLR4) 0.1 ug/mL,1.71
same,NF-kB SEAP reporter activity,[2]; [6],1.17
same,NF-kB SEAP reporter activity,[2]; [7],1.15
same,NF-kB SEAP reporter activity,[2]; [8],1.15
CCc1cc2c(cc1N1CCC(N3CCOCC3)CC1)C(C)(C)c1[nH]c3cc(C#N)ccc3c1C2=O.Cl,NF-kB SEAP reporter activity,[1]; [9],1.31
O=C(O)c1ccc(/C=C2/SC(=S)N(Cc3cccc(C(F)(F)F)c3)C2=O)cc1,NF-kB SEAP reporter activity,[1]; [4],0.954
same,NF-kB SEAP reporter activity,[1]; [5],0.727
O=C(O)c1ccc(/C=C2/SC(=S)N(Cc3cccc(C(F)(F)F)c3)C2=O)cc1 (library stock concentration (final ~1000-fold dilution): 10 mM),NF-kB SEAP reporter activity,[2]; agonist: LPS (TLR4) 0.1 ug/mL,0.619
same,NF-kB SEAP reporter activity,[2]; [6],0.737
same,NF-kB SEAP reporter activity,[2]; [7],0.832
same,NF-kB SEAP reporter activity,[2]; [8],0.5
COc1cc(OCc2cccc(-c3ccccc3)c2C)cc(OC)c1CN1CCCCC1C(=O)O (centres undefined),NF-kB SEAP reporter activity,[1]; [10],1.22
same,NF-kB SEAP reporter activity,[1]; [11],1.03
COc1cc(OCc2cccc(-c3ccccc3)c2C)cc(OC)c1CN1CCCCC1C(=O)O (centres undefined) (library stock concentration (final ~1000-fold dilution): 10 mM),NF-kB SEAP reporter activity,[3]; agonist: LPS (TLR4) 0.1 ug/mL,1.21
same,NF-kB SEAP reporter activity,[3]; [6],0.794
same,NF-kB SEAP reporter activity,[3]; [7],1.03
same,NF-kB SEAP reporter activity,[3]; [8],1.17
Cc1nccn1CC1CCc2c(c3ccccc3n2C)C1=O.Cl (centres undefined) (library stock concentration (final ~1000-fold dilution): 10 mM),NF-kB SEAP reporter activity,[2]; agonist: LPS (TLR4) 0.1 ug/mL,0.91
same,NF-kB SEAP reporter activity,[2]; [6],0.853
same,NF-kB SEAP reporter activity,[2]; [7],0.901
same,NF-kB SEAP reporter activity,[2]; [8],1.11
Cc1nccn1CC1CCc2c(c3ccccc3n2C)C1=O.Cl (centres undefined),NF-kB SEAP reporter activity,[1]; [4],0.917
same,NF-kB SEAP reporter activity,[1]; [5],0.785
COc1cc2ncnc(Nc3ccc(O)c(Br)c3)c2cc1OC,NF-kB SEAP reporter activity,[1]; [4],1.45
same,NF-kB SEAP reporter activity,[1]; [5],1.78
COc1cc2ncnc(Nc3ccc(O)cc3)c2cc1OC,NF-kB SEAP reporter activity,[1]; [4],1.05
same,NF-kB SEAP reporter activity,[1]; [5],1.16
C#Cc1cccc(Nc2ncnc3cc(OC)c(OCCCCCCC(=O)NO)cc23)c1,NF-kB SEAP reporter activity,[1]; [10],1.4
same,NF-kB SEAP reporter activity,[1]; [11],1.87
COc1cc2ncnc(Nc3cccc(Cl)c3)c2cc1OC,NF-kB SEAP reporter activity,[1]; [10],1.58
same,NF-kB SEAP reporter activity,[1]; [11],1.42
C#Cc1cccc(Nc2ncnc3cc(OCCOC)c(OCCO)cc23)c1.Cl,NF-kB SEAP reporter activity,[1]; [4],1.81
same,NF-kB SEAP reporter activity,[1]; [5],2.51
C#Cc1cccc(Nc2ncnc3cc(OC)c(NC(=O)N4CC5CCN(C)C5C4)cc23)c1 (centres undefined) (library stock concentration (final ~1000-fold dilution): 10 mM),NF-kB SEAP reporter activity,[2]; agonist: LPS (TLR4) 0.1 ug/mL,3.99
same,NF-kB SEAP reporter activity,[2]; [6],0.205
same,NF-kB SEAP reporter activity,[2]; [7],0.732
same,NF-kB SEAP reporter activity,[2]; [8],0.783
C#Cc1cccc(Nc2ncnc3cc4c(cc23)OCCOCCOCCO4)c1,NF-kB SEAP reporter activity,[1]; [4],1.06
same,NF-kB SEAP reporter activity,[1]; [5],1.53
COc1cc2ncnc(Nc3ccc(O)c(Br)c3)c2cc1OC (library stock concentration (final ~1000-fold dilution): 10 mM),NF-kB SEAP reporter activity,[2]; agonist: LPS (TLR4) 0.1 ug/mL,2.33
same,NF-kB SEAP reporter activity,[2]; [6],1.17
same,NF-kB SEAP reporter activity,[2]; [7],0.685
same,NF-kB SEAP reporter activity,[2]; [8],1.19
COc1cc2ncnc(Nc3ccc(F)c(Cl)c3)c2cc1NC(=O)/C=C/CN1CCCCC1 (library stock concentration (final ~1000-fold dilution): 10 mM),NF-kB SEAP reporter activity,[3]; agonist: LPS (TLR4) 0.1 ug/mL,0.266
same,NF-kB SEAP reporter activity,[3]; [6],0.26
same,NF-kB SEAP reporter activity,[3]; [7],0.179
same,NF-kB SEAP reporter activity,[3]; [8],0.384
C#Cc1cccc(Nc2ncnc3cc(OC)c(OCCCCCCC(=O)NO)cc23)c1 (library stock concentration (final ~1000-fold dilution): 10 mM),NF-kB SEAP reporter activity,[3]; agonist: LPS (TLR4) 0.1 ug/mL,7.09
same,NF-kB SEAP reporter activity,[3]; [6],1.67
same,NF-kB SEAP reporter activity,[3]; [7],0.682
same,NF-kB SEAP reporter activity,[3]; [8],1.41
COc1cc2ncnc(Nc3cc(Br)c(O)c(Br)c3)c2cc1OC (library stock concentration (final ~1000-fold dilution): 10 mM),NF-kB SEAP reporter activity,[2]; agonist: LPS (TLR4) 0.1 ug/mL,2.14
same,NF-kB SEAP reporter activity,[2]; [6],0.951
same,NF-kB SEAP reporter activity,[2]; [7],0.984
same,NF-kB SEAP reporter activity,[2]; [8],0.757
COc1cc2ncnc(Nc3cccc(Cl)c3F)c2cc1OC(=O)N1CCN(C)CC1C (centres undefined) (library stock concentration (final ~1000-fold dilution): 10 mM),NF-kB SEAP reporter activity,[2]; agonist: LPS (TLR4) 0.1 ug/mL,1.19
same,NF-kB SEAP reporter activity,[2]; [6],0.84
same,NF-kB SEAP reporter activity,[2]; [7],1.19
same,NF-kB SEAP reporter activity,[2]; [8],1.1
C#Cc1cccc(Nc2ncnc3cc(OCCOC)c(OCCOC)cc23)c1,NF-kB SEAP reporter activity,[1]; [4],1.02
same,NF-kB SEAP reporter activity,[1]; [5],1.88
COc1cc2ncnc(Nc3ccc(O)cc3)c2cc1OC (library stock concentration (final ~1000-fold dilution): 10 mM),NF-kB SEAP reporter activity,[2]; agonist: LPS (TLR4) 0.1 ug/mL,0.948
same,NF-kB SEAP reporter activity,[2]; [6],0.826
same,NF-kB SEAP reporter activity,[2]; [7],0.971
same,NF-kB SEAP reporter activity,[2]; [8],0.867
C#Cc1cccc(Nc2ncnc3cc(OC)c(NC(=O)N4CC5CCN(C)C5C4)cc23)c1 (centres undefined),NF-kB SEAP reporter activity,[1]; [4],1.09
same,NF-kB SEAP reporter activity,[1]; [5],1.4
COc1cc2ncnc(Nc3cc(Br)c(O)c(Br)c3)c2cc1OC,NF-kB SEAP reporter activity,[1]; [4],0.787
same,NF-kB SEAP reporter activity,[1]; [5],1.53
C#Cc1cccc(Nc2ncnc3cc4c(cc23)OCCOCCOCCO4)c1 (library stock concentration (final ~1000-fold dilution): 10 mM),NF-kB SEAP reporter activity,[2]; agonist: LPS (TLR4) 0.1 ug/mL,1.8
same,NF-kB SEAP reporter activity,[2]; [6],0.972
same,NF-kB SEAP reporter activity,[2]; [7],1.16
same,NF-kB SEAP reporter activity,[2]; [8],1.44
C#Cc1cccc(Nc2ncnc3cc(OCCOC)c(OCCO)cc23)c1.Cl (library stock concentration (final ~1000-fold dilution): 10 mM),NF-kB SEAP reporter activity,[2]; agonist: LPS (TLR4) 0.1 ug/mL,4.71
same,NF-kB SEAP reporter activity,[2]; [6],1.41
same,NF-kB SEAP reporter activity,[2]; [7],1.02
same,NF-kB SEAP reporter activity,[2]; [8],1.87
COc1cc2ncnc(Nc3cccc(Cl)c3)c2cc1OC (library stock concentration (final ~1000-fold dilution): 10 mM),NF-kB SEAP reporter activity,[3]; agonist: LPS (TLR4) 0.1 ug/mL,1.59
same,NF-kB SEAP reporter activity,[3]; [6],0.692
same,NF-kB SEAP reporter activity,[3]; [7],0.764
same,NF-kB SEAP reporter activity,[3]; [8],1.02
COc1cc2ncnc(Nc3cccc(Cl)c3F)c2cc1OC(=O)N1CCN(C)CC1C (centres undefined),NF-kB SEAP reporter activity,[1]; [4],0.868
same,NF-kB SEAP reporter activity,[1]; [5],1.05
COc1cc2ncnc(Nc3ccc(F)c(Cl)c3)c2cc1NC(=O)/C=C/CN1CCCCC1,NF-kB SEAP reporter activity,[1]; [10],2.28
same,NF-kB SEAP reporter activity,[1]; [11],1.52
C#Cc1cccc(Nc2ncnc3cc(OCCOC)c(OCCOC)cc23)c1.Cl,NF-kB SEAP reporter activity,"[1]; library stock concentration (final ~1000-fold dilution): 2 mM, cytotoxicity flag (confluency mask): not cytotoxic, agonist: Imiquimod (TLR7) […]",0.949
same,NF-kB SEAP reporter activity,[1]; [9],1.39
C#Cc1cccc(Nc2ncnc3cc(OCCOC)c(OCCOC)cc23)c1 (library stock concentration (final ~1000-fold dilution): 10 mM),NF-kB SEAP reporter activity,[2]; agonist: LPS (TLR4) 0.1 ug/mL,4.68
same,NF-kB SEAP reporter activity,[2]; [6],1.33
same,NF-kB SEAP reporter activity,[2]; [7],0.887
same,NF-kB SEAP reporter activity,[2]; [8],0.935
C#Cc1cccc(Nc2ncnc3cc(OCCOC)c(OCCOC)cc23)c1.Cl (library stock concentration (final ~1000-fold dilution): 2 mM),NF-kB SEAP reporter activity,[2]; agonist: LPS (TLR4) 0.1 ug/mL,2.26
same,NF-kB SEAP reporter activity,[2]; [6],0.972
same,NF-kB SEAP reporter activity,[2]; [7],0.853
same,NF-kB SEAP reporter activity,[2]; [8],1.1
